Data published in PubChem BioAssay.
Results filed as inconclusive are left out. Activity calls are given as the source filed them.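 How the source made its calls, unless noted: active means GFP response above 150% of the DMSO control; inconclusive means Fewer than 70 cells counted for a yeast strain; inactive means the rest.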

What was measured:
[1] = yeast TOR pathway RPL19A-GFP modulators, primary screen, cell-based, S. cerevisiae, multiplex flow cytometry (AID 1862; in the data active means percent of DMSO control GFP below about 86%;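 further: lower values mimic rapamycin by blocking the RPL19A rise seen in DMSO cells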); conditions: S. cerevisiae RPL19A-GFP strain, flow cytometry fluorescence, 3 h; at 10 µM; stronger effect = lower value
[2] = modulators of MEP2-GFP levels in yeast, primary screen, S. cerevisiae, multiplex flow cytometry (AID 1867;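 active means GFP response, as percent of the DMSO control, above the screen-wide mean plus 3 SD, about 139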;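 further: median GFP channel fluorescence of barcode-gated MEP2-GFP cells measured by flow cytometry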); conditions: S. cerevisiae MEP2-GFP strain, 3 h, at 10 µM, stronger effect = higher value, 100% means same as DMSO wells
[3] = modulators of CIT2-GFP expression in yeast, primary screen, S. cerevisiae, GFP fusion, multiplex flow cytometry (AID 1870;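 active means percent response above a set limit, the screen-wide mean plus 3 SD, cut at about 130% in these data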;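 further: barcoded CIT2-GFP strain pooled with four other GFP strains with rapamycin as positive control; median GFP fluorescence per well over plate mean of DMSO wells so 100% = DMSO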); conditions: 3 h, at 10 µM, stronger effect = higher value
[4] = modulators of LAP4-GFP expression in yeast, primary screen, S. cerevisiae, multiplex flow cytometry (AID 1873;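 active means GFP signal, as percent of the solvent control, above the screen mean plus 3 SD, about 149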); conditions: 3 h, at 10 µM, stronger effect = higher value
[5] = modulators of AGP1-GFP expression in yeast TOR pathway, primary screen, cell-based, multiplex flow cytometry, S. cerevisiae (AID 1887;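 active means GFP signal above the screen-wide mean plus 3 SD, that is over about 124.5% of the solvent control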;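 further: AGP1-GFP fusion strain of S. cerevisiae within a five-strain barcoded multiplex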); conditions: 3 h, at 10 µM, stronger effect = higher value
[6] = RPL19A-GFP modulators, yeast TOR pathway, confirmation, cell-based, S. cerevisiae, flow cytometry, cherry picks, mother/daughter gates (AID 2270;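 active means GFP response below 50% of the DMSO control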); conditions: S. cerevisiae RPL19A-GFP strain, 3 h, at 10 µM, stronger effect = lower value, 100 = same GFP as DMSO wells
[7] = LAP4-GFP expression modulators in yeast, confirmation, cell-based, cherry picks, flow cytometry, mother/daughter gates (AID 2271;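 active means GFP response above 150% of the DMSO control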;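 further: ratio of sample to DMSO plate mean so 100% equals DMSO level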); conditions: S. cerevisiae LAP4-GFP strain, 3 h, at 10 µM, stronger effect = higher value, 100 means same as DMSO control
[8] = modulators of MEP2-GFP levels in yeast, confirmation, S. cerevisiae, flow cytometry GFP, cherry picks (AID 2272);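 further: ratio of well signal to plate DMSO mean so 100% equals DMSO level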; conditions: S. cerevisiae MEP2-GFP strain, 3 h, at 10 µM, stronger effect = higher value
[9] = modulators of CIT2-GFP expression in yeast, confirmation, S. cerevisiae, GFP fusion, cherry picks, mother/daughter gates (AID 2274;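 active means GFP response above 150% of the DMSO level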); conditions: S. cerevisiae CIT2-GFP strain, flow cytometry, 3 h, at 10 µM, stronger effect = higher value
[10] = inhibitors of CD8+ T cell-vesicle binding, pilot screen, LFA-1/ICAM-1 modulator project, MLPCN validation set, flow cytometry (AID 2523;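 active means response below a set limit, under 55% cells CD8-positive and vesicle-bound, and CD8 cells' 90th-percentile brightness under 279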;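 on vesicle binding response: mean PE anti-B7-1 fluorescence of CD8+ cells relative to row control; 100% = QL9-loaded vesicles with DMSO vehicle in the same plate row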); conditions: 2C mouse CD8+ T cells, at 7 µM, stronger effect = lower value; double positive events: measured here: CD8+/vesicle+ event percentage
[11] = measured here: daughter cell gate
[12] = measured here: mother cell gate
[13] = measured here: daughter cell gate response
[14] = measured here: mother cell gate response

CC(=O)[C@@]1(O)CC[C@H]2[C@@H]3CCC4=CC(=O)CC[C@]4(C)[C@H]3[C@@H](O)C[C@@]21C
percent of DMSO control GFP [1]: 104% (inactive) | GFP response vs DMSO [2]: 95.9% (inactive) | percent response of DMSO control [3]: 94.9% (inactive) | GFP response vs DMSO [4]: 90.3% (inactive) | GFP response, % of DMSO [5]: 96.4% (inactive) | GFP response vs DMSO [6]: 99.3% (inactive) | GFP response vs DMSO [6, 11]: 99.3% | GFP response vs DMSO [6, 12]: 99.7% | GFP response relative to DMSO [7]: 97.7% (inactive) | GFP response relative to DMSO [7, 13]: 97.9% | GFP response relative to DMSO [7, 14]: 96.5% | GFP response vs DMSO [8]: 102% (inactive) | GFP response, % of DMSO [9]: 96.4% (inactive) | GFP response, % of DMSO [9, 11]: 98.3% | GFP response, % of DMSO [9, 12]: 94.5% | double positive events [10]: 56.2% | vesicle binding response [10]: 182% (inactive)

CC(=O)CSc1ncnc2c1cnn2-c1ccccc1
percent of DMSO control GFP [1]: 90.6% (inactive) | GFP response vs DMSO [2]: 116% (inactive) | percent response of DMSO control [3]: 92.6% (inactive) | GFP response vs DMSO [4]: 77.6% (inactive) | GFP response, % of DMSO [5]: 87.3% (inactive) | GFP response vs DMSO [6]: 100% (inactive) | GFP response vs DMSO [6, 11]: 97.6% | GFP response vs DMSO [6, 12]: 100% | GFP response relative to DMSO [7]: 106% (inactive) | GFP response relative to DMSO [7, 13]: 101% | GFP response relative to DMSO [7, 14]: 106% | GFP response vs DMSO [8]: 99% (inactive) | GFP response, % of DMSO [9]: 93% (inactive) | GFP response, % of DMSO [9, 11]: 92% | GFP response, % of DMSO [9, 12]: 91.9% | double positive events [10]: 57.9% | vesicle binding response [10]: 221% (inactive)

O=[N+]([O-])c1cccc2cn[nH]c12
percent of DMSO control GFP [1]: 94.4% (inactive) | GFP response vs DMSO [2]: 155% (active) | percent response of DMSO control [3]: 114% (inactive) | GFP response vs DMSO [4]: 91.3% (inactive) | GFP response, % of DMSO [5]: 94.2% (inactive) | GFP response vs DMSO [6]: 97.3% (inactive) | GFP response vs DMSO [6, 11]: 96.4% | GFP response vs DMSO [6, 12]: 95.2% | GFP response relative to DMSO [7]: 98.9% (inactive) | GFP response relative to DMSO [7, 13]: 97.5% | GFP response relative to DMSO [7, 14]: 99.5% | GFP response vs DMSO [8]: 106% (inactive) | GFP response, % of DMSO [9]: 103% (inactive) | GFP response, % of DMSO [9, 11]: 101% | GFP response, % of DMSO [9, 12]: 103% | double positive events [10]: 51.9% | vesicle binding response [10]: 56% (active)

CCCCCCCC(=O)OCC(=O)[C@@]1(O)CC[C@H]2[C@@H]3CCC4=CC(=O)CC[C@]4(C)[C@H]3[C@@H](O)C[C@@]21C
percent of DMSO control GFP [1]: 102% (inactive) | GFP response vs DMSO [2]: 107% (inactive) | percent response of DMSO control [3]: 98.9% (inactive) | GFP response vs DMSO [4]: 96.6% (inactive) | GFP response, % of DMSO [5]: 98.3% (inactive) | GFP response vs DMSO [6]: 96.5% (inactive) | GFP response vs DMSO [6, 11]: 95.9% | GFP response vs DMSO [6, 12]: 96.9% | GFP response relative to DMSO [7]: 94.1% (inactive) | GFP response relative to DMSO [7, 13]: 92.9% | GFP response relative to DMSO [7, 14]: 96.4% | GFP response vs DMSO [8]: 103% (inactive) | GFP response, % of DMSO [9]: 93.1% (inactive) | GFP response, % of DMSO [9, 11]: 94% | GFP response, % of DMSO [9, 12]: 92.6% | double positive events [10]: 58.8% | vesicle binding response [10]: 182% (inactive)

COc1ccc(-c2noc(-c3ccccc3-c3ccccc3)n2)cc1
percent of DMSO control GFP [1]: 91.1% (inactive) | GFP response vs DMSO [2]: 142% (active) | percent response of DMSO control [3]: 114% (inactive) | GFP response vs DMSO [4]: 81.4% (inactive) | GFP response, % of DMSO [5]: 86.3% (inactive) | GFP response vs DMSO [6]: 95.6% (inactive) | GFP response vs DMSO [6, 11]: 92.9% | GFP response vs DMSO [6, 12]: 96.8% | GFP response relative to DMSO [7]: 95.7% (inactive) | GFP response relative to DMSO [7, 13]: 95.9% | GFP response relative to DMSO [7, 14]: 97.3% | GFP response vs DMSO [8]: 107% (inactive) | GFP response, % of DMSO [9]: 97.3% (inactive) | GFP response, % of DMSO [9, 11]: 97.4% | GFP response, % of DMSO [9, 12]: 96.8% | double positive events [10]: 56.5% | vesicle binding response [10]: 138% (inactive)

O=C(NCCN1CCN(c2ccccc2)CC1)c1cccc(Br)c1
percent of DMSO control GFP [1]: 91.3% (inactive) | GFP response vs DMSO [2]: 158% (active) | percent response of DMSO control [3]: 107% (inactive) | GFP response vs DMSO [4]: 88.6% (inactive) | GFP response, % of DMSO [5]: 91.5% (inactive) | GFP response vs DMSO [6]: 97% (inactive) | GFP response vs DMSO [6, 11]: 98% | GFP response vs DMSO [6, 12]: 97.4% | GFP response relative to DMSO [7]: 97.7% (inactive) | GFP response relative to DMSO [7, 13]: 101% | GFP response relative to DMSO [7, 14]: 96.5% | GFP response vs DMSO [8]: 102% (inactive) | GFP response, % of DMSO [9]: 102% (inactive) | GFP response, % of DMSO [9, 11]: 100% | GFP response, % of DMSO [9, 12]: 101% | double positive events [10]: 41.8% | vesicle binding response [10]: 59.1% (active)
